According to PubChem BioAssay (NCI):
This is part of a sample that, as a whole, favours compounds with a hit. Of some 83,000 tested, about 20% had one in any assay.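 Values shown are percent growth following 48 h exposure of cells in 96-well plates to a single concentration of compound; below 10 was considered active.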 Unmarked numbers belong to inactive results. Calls of active or inactive are those of the source.

What was measured:
Experiment in all cases: NCI-60 one-dose screen, 48 h (100 = growth as untreated, 0 = no growth, -100 = all killed)
DU-145 prostate = conditions: 10 µM
K-562 leukemia = conditions: 10 µM
MALME-3M melanoma = conditions: 10 µM
MDA-MB-231 breast = conditions: 10 µM
RXF 393 renal = conditions: 10 µM
SF-268 CNS = conditions: 10 µM
SF-295 CNS = conditions: 10 µM
SF-539 CNS = conditions: 10 µM
UACC-257 melanoma = conditions: 10 µM
HCT-15 colon = conditions: 10 µM
HT29 colon = conditions: 10 µM
SNB-75 CNS = conditions: 10 µM
SNB-19 CNS = conditions: 10 µM
U251 CNS = conditions: 10 µM
PC-3 prostate = conditions: 10 µM
SK-MEL-5 melanoma = conditions: 10 µM
UACC-62 melanoma = conditions: 10 µM unless noted
LOX IMVI melanoma = conditions: 10 µM
SK-MEL-28 melanoma = conditions: 10 µM
M14 melanoma = conditions: 10 µM

SMILES: CC(=O)Oc1ccc(Br)cc1C(=O)O
- growth (DU-145 prostate): 120%
- growth (K-562 leukemia): 109%
- growth (MALME-3M melanoma): 98.2%
- growth (MDA-MB-231 breast): 118%
- growth (RXF 393 renal): 98.8%
- growth (SF-268 CNS): 106%
- growth (SF-295 CNS): 109%
- growth (SF-539 CNS): 93.2%
- growth (UACC-257 melanoma): 101%
- growth (HCT-15 colon): 102%
- growth (HT29 colon): 107%
- growth (SNB-75 CNS): 101%
- growth (SNB-19 CNS): 95%
- growth (U251 CNS): 105%
- growth (PC-3 prostate): 92.2%
- growth (SK-MEL-5 melanoma): 104%
- growth (UACC-62 melanoma): 98.6%
- growth (LOX IMVI melanoma): 94.6%
- growth (SK-MEL-28 melanoma): 124%

SMILES: O=[N+]([O-])c1ccc(Sc2ccncn2)c([N+](=O)[O-])c1
- growth (DU-145 prostate): 85.4%
- growth (K-562 leukemia): 26.3%
- growth (MALME-3M melanoma): 86.6%
- growth (MDA-MB-231 breast): 84.1%
- growth (RXF 393 renal): 81.7%
- growth (SF-268 CNS): 89%
- growth (SF-295 CNS): 113%
- growth (SF-539 CNS): 22.9%
- growth (UACC-257 melanoma): 64.7%
- growth (M14 melanoma): 8.79% (active)
- growth (HCT-15 colon): 85.3%
- growth (SNB-75 CNS): 81.8%
- growth (SNB-19 CNS): 106%
- growth (U251 CNS): 106%
- growth (SK-MEL-5 melanoma): 93.1%
- growth (UACC-62 melanoma): 74.1%
- growth (LOX IMVI melanoma): 4.84% (active)
- growth (SK-MEL-28 melanoma): 96.1%

SMILES: COc1cccc(Sc2ccc([N+](=O)[O-])c3no[n+]([O-])c23)c1
- growth (DU-145 prostate): 67.3%
- growth (K-562 leukemia): 8.93% (active)
- growth (MALME-3M melanoma): 27.7%
- growth (MDA-MB-231 breast): 74.2%
- growth (RXF 393 renal): -54% (active)
- growth (SF-268 CNS): 62.6%
- growth (SF-295 CNS): 95.9%
- growth (SF-539 CNS): 95.4%
- growth (UACC-257 melanoma): 96.7%
- growth (M14 melanoma): 72.1%
- growth (HT29 colon): 30.2%
- growth (SNB-75 CNS): 31.8%
- growth (SNB-19 CNS): 83.3%
- growth (SK-MEL-5 melanoma): 88.9%
- growth (UACC-62 melanoma): 53.2%
- growth (LOX IMVI melanoma): 28.9%
- growth (SK-MEL-28 melanoma): 55%

SMILES: CCCCOC(OCCCC)c1ccccc1
- growth (DU-145 prostate): 112%
- growth (K-562 leukemia): 107%
- growth (MALME-3M melanoma): 132%
- growth (MDA-MB-231 breast): 112%
- growth (RXF 393 renal): 128%
- growth (SF-268 CNS): 96.5%
- growth (SF-295 CNS): 111%
- growth (SF-539 CNS): 91.8%
- growth (UACC-257 melanoma): 109%
- growth (M14 melanoma): 113%
- growth (HT29 colon): 102%
- growth (SNB-75 CNS): 88.9%
- growth (SNB-19 CNS): 95.4%
- growth (U251 CNS): 109%
- growth (PC-3 prostate): 98.7%
- growth (SK-MEL-5 melanoma): 103%
- growth (UACC-62 melanoma): 97.2%
- growth (LOX IMVI melanoma): 92.7%
- growth (SK-MEL-28 melanoma): 107%

SMILES: O=C(c1ccc(Cl)cc1)c1ccccc1Cl
- growth (DU-145 prostate): 123%
- growth (K-562 leukemia): 96.8%
- growth (MALME-3M melanoma): 103%
- growth (MDA-MB-231 breast): 101%
- growth (RXF 393 renal): 93.3%
- growth (SF-268 CNS): 111%
- growth (SF-295 CNS): 92.3%
- growth (SF-539 CNS): 89%
- growth (UACC-257 melanoma): 93.6%
- growth (HCT-15 colon): 95.8%
- growth (HT29 colon): 101%
- growth (SNB-75 CNS): 100%
- growth (SNB-19 CNS): 85.1%
- growth (U251 CNS): 98.3%
- growth (PC-3 prostate): 93.4%
- growth (SK-MEL-5 melanoma): 94.5%
- growth (UACC-62 melanoma): 87.7%
- growth (LOX IMVI melanoma): 96.2%
- growth (SK-MEL-28 melanoma): 129%

SMILES: N#CSc1cc(S(N)(=O)=O)ccc1N
- growth (DU-145 prostate): 115%
- growth (K-562 leukemia): 113%
- growth (MALME-3M melanoma): 110%
- growth (MDA-MB-231 breast): 108%
- growth (RXF 393 renal): 119%
- growth (SF-268 CNS): 108%
- growth (SF-295 CNS): 120%
- growth (SF-539 CNS): 102%
- growth (UACC-257 melanoma): 107%
- growth (HCT-15 colon): 108%
- growth (HT29 colon): 101%
- growth (SNB-75 CNS): 85.5%
- growth (SNB-19 CNS): 102%
- growth (U251 CNS): 101%
- growth (PC-3 prostate): 109%
- growth (SK-MEL-5 melanoma): 101%
- growth (UACC-62 melanoma): 104%
- growth (LOX IMVI melanoma): 99.9%
- growth (SK-MEL-28 melanoma): 102%

SMILES: CC(C)OC(C(=O)O)c1ccccc1 (configuration not stated)
- growth (DU-145 prostate): 113%
- growth (K-562 leukemia): 124%
- growth (MALME-3M melanoma): 133%
- growth (MDA-MB-231 breast): 99.3%
- growth (RXF 393 renal): 117%
- growth (SF-268 CNS): 104%
- growth (SF-295 CNS): 138%
- growth (SF-539 CNS): 102%
- growth (UACC-257 melanoma): 116%
- growth (HCT-15 colon): 97.8%
- growth (HT29 colon): 109%
- growth (SNB-75 CNS): 78.2%
- growth (SNB-19 CNS): 99.5%
- growth (U251 CNS): 111%
- growth (PC-3 prostate): 82.9%
- growth (SK-MEL-5 melanoma): 105%
- growth (UACC-62 melanoma): 97.1%
- growth (LOX IMVI melanoma): 88.5%
- growth (SK-MEL-28 melanoma): 102%

SMILES: O=S(=O)(O)CC(O)CN1CCN(CCO)CC1 (configuration not stated)
- growth (DU-145 prostate): 111%
- growth (K-562 leukemia): 97.4%
- growth (MALME-3M melanoma): 114%
- growth (MDA-MB-231 breast): 119%
- growth (RXF 393 renal): 105%
- growth (SF-268 CNS): 109%
- growth (SF-295 CNS): 119%
- growth (SF-539 CNS): 111%
- growth (UACC-257 melanoma): 97.8%
- growth (M14 melanoma): 105%
- growth (HCT-15 colon): 102%
- growth (SNB-75 CNS): 102%
- growth (SNB-19 CNS): 115%
- growth (U251 CNS): 106%
- growth (PC-3 prostate): 81.1%
- growth (UACC-62 melanoma): 117%
- growth (LOX IMVI melanoma): 96.8%
- growth (SK-MEL-28 melanoma): 117%

SMILES: O/N=C/c1ccc(O)cc1O
- growth (DU-145 prostate): 112%
- growth (K-562 leukemia): 105%
- growth (MALME-3M melanoma): 109%
- growth (MDA-MB-231 breast): 105%
- growth (RXF 393 renal): 112%
- growth (SF-268 CNS): 105%
- growth (SF-295 CNS): 107%
- growth (SF-539 CNS): 104%
- growth (UACC-257 melanoma): 87.7%
- growth (HCT-15 colon): 89.9%
- growth (HT29 colon): 102%
- growth (SNB-75 CNS): 89.3%
- growth (SNB-19 CNS): 96.6%
- growth (U251 CNS): 90.6%
- growth (PC-3 prostate): 86.4%
- growth (SK-MEL-5 melanoma): 104%
- growth (UACC-62 melanoma): 96.5%
- growth (LOX IMVI melanoma): 105%
- growth (SK-MEL-28 melanoma): 107%
